# The list is not random: actives were taken first. Their share in the collection is about 12%.
# WT yeast gro inh – growth inhibition of WT strain, primary screen, mitochondrial fusion inhibitor project, WT and mutant strains, chemical genetic | 190,000 tested, 2.1% active | AID 1362, 2008 | inhibition, % at 10 µM | mitochondrial fusion phenotypic screen; in the data active = inhibition above about 58%; tested in S. cerevisiae
# CHOP inh – inhibitors of CHOP promoter induction, primary screen, cell-based, unfolded protein response, luciferase reporter. CHO-K1 CHOP-promoter luciferase, tunicamycin-induced, 15-18 h. inhibition, % at 10 µM. 220,000 tested, 3.8% active;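 active = compounds that reduced the stress-induced luciferase reporter signal by more than about 70% of percent inhibition, limit read from the data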;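 also: 0% = tunicamycin plus vehicle and 100% = wells without tunicamycin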
# L major viab – Leishmania major promastigote growth inhibition, primary screen; Leishmania major promastigotes, resazurin fluorescence viability; inhibition, % at 10 µM; 200,000 tested, 9% active; in the data active = inhibition above about 50%;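 also: promastigotes grown with compound for 44 hours at 28 °C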
# Arbovirus inh – antivirals against arbovirus infection, primary screen, cell-based, full library, 10K replicate subset. 200,000 tested, 0.37% active. arbovirus infection cell-based antiviral screen. inhibition, % at 10 µM; in the data active = inhibition above about 30%
# An asterisk follows results filed as active; / = not tested or not shown.
SMILES,WT yeast gro inh,CHOP inh,L major viab,Arbovirus inh
CC(Sc1ccccc1)C(=O)N(CCC#N)Cc1cccnc1 (configuration not stated),-1,8,7,2
O=C1C=C(Nc2ccccc2)c2ccccc2C1=O,74*,66,100*,-22
C/C(=N\N1CCN(C)CC1)c1ccc(OC(F)F)cc1,13,4,-8,-2
Cc1ccc2nsnc2c1S(=O)(=O)NCCc1c(C)[nH]c2ccc(F)cc12,-49,-16,98*,-9
O=C(NCCN1CCOCC1)c1ccc(CSCc2cccc(Cl)c2)o1,-18,3,1,6
Cn1c(-c2ccccc2)n[nH]c1=S,/,3,/,/
COc1ccc(C2CC(c3cccc(Cl)c3)n3nc(N)nc3N2)cc1 (configuration not stated),12,7,62*,6
Fc1ccccc1OCCCCCN1CCCC1,13,5,72*,14
CC(=O)N1CCN(c2ccc(NC(=S)NC(=O)COc3ccc(C(C)(C)C)cc3)cc2)CC1,24,76*,21,6
CC(C)(C)NCC(O)COc1ccc(Br)cc1 (configuration not stated),2,-1,4,-20
CC1=Nc2ccccc2N=C(NC(=O)c2ccccc2)C1c1ccccc1 (configuration not stated),12,27,54*,4
COc1ccc(CCC(=O)NCc2cn3ccccc3n2)cc1,/,-26,/,/
COCCCNC(=S)Nc1ccc2c(c1)OCCO2,-5,16,-6,-11
O=C(/C(=C/c1ccccc1)c1ccccc1)N1CCCCC1,7,87*,0,-4
CSc1cccc(NC(=O)C2CCN(S(C)(=O)=O)CC2)c1,-15,-20,-2,6
COc1ccc(OCCN(C)Cc2ccccc2)cc1,11,-14,12,3
c1ccc2[nH]c(NCc3ccc4c(c3)OCO4)nc2c1,-11,30,20,-6
CCN(CC)S(=O)(=O)c1ccc(N2CCN(c3cccc(OC)c3)CC2)c([N+](=O)[O-])c1,-17,24,100*,7
CSc1ccccc1C(=O)NCCOc1ccccc1C,-6,-4,0,-5
CCN(CC)S(=O)(=O)c1cccc(-n2c(O)c(C=Nc3ccccc3C(=O)O)c3ccccc3c2=O)c1,/,-14,/,/
CN(C)S(=O)(=O)c1ccc(C(=O)Nc2ccnn2C2CCCCC2)cc1,-11,12,0,11
O=C(CC(=O)Nc1ccccn1)Nc1ccccn1,-13,10,-3,-3
CC(C)(C)/C(O)=C(/C#N)c1nc2ccccc2[nH]1,3,29,-2,-4
COc1cc(-n2c(=O)c3ccccc3n(CC(=O)c3ccc(F)cc3)c2=O)cc(OC)c1OC,-6,-1,-1,-2
CC1(C)Cc2c(sc(NC(=O)C3CC(Cl)=CCC3C(=O)O)c2C#N)CO1 (configuration not stated),-2,-6,-5,11
SMILES,WT yeast gro inh,CHOP inh,L major viab,Arbovirus inh
CC(C)OC(=O)C(C)Nc1ccc(F)c(Cl)c1 (configuration not stated),/,-1,/,/
CO/N=C/c1ccc(Sc2ccc(C)cc2)c([N+](=O)[O-])c1,3,49,-1,-8
CCOc1ccc(-n2c(SCC(=O)NCc3ccco3)nnc2-c2c[nH]c3ccccc23)cc1,-12,28,93*,-18
O=C(Cn1c(NCCCO)nc2ccccc21)c1cccs1,14,/,-4,-2
Cc1cc(C)c2c(CC(=O)NC(C)C)coc2c1,-9,11,-9,18
CCOC(=O)N1CCC(N2CCN(S(=O)(=O)CC)CC2)CC1,12,-15,94*,9
O=C(Nc1cc(C(F)(F)F)ccc1-n1cncn1)c1ccc(-c2ccccc2)cc1,-1,51,90*,2
Cc1ccc(-n2nnnc2-c2cnc(N3CCCC3)nc2C(F)(F)F)cc1,6,53,3,-24
COc1ccc(S(=O)(=O)/N=C2/C=CC(=O)C(C)=C2C)cc1,7,82*,24,-7
CCOc1ccccc1Nc1nc(-c2sc(NC(=O)c3cccc(Cl)c3)nc2C)cs1,-2,76*,12,-15
Cc1ccc2cc(CN(Cc3ccc(F)cc3)Cc3nnnn3C3CCCC3)c(=O)[nH]c2c1,37,84*,81*,-28
Cc1cc(N2CCN(C)CC2)nc2ccc(NC(=O)c3cccnc3Cl)cc12,-1,12,99*,23
COc1ccc2c(c1)Cc1sc(NC(=O)c3ccco3)nc1-2,12,-4,53*,3
Cc1ccc(CNC(=O)c2ccc3c(=O)n4c(-c5ccc(C)cc5)csc4nc3c2)cc1,/,79*,/,/
CCOc1ccc(NC(=NCc2ccc3c(c2)OCO3)SC2CC(=O)N(c3ccc(C(=O)O)cc3)C2=O)cc1 (configuration not stated),-22,8,-3,1
Cc1ccc(C2CCN(C(=S)NC3CCCCC3)C2)cc1 (configuration not stated),66*,-4,2,10
COC(=O)/C(=C\C(=O)c1ccccc1)Nc1cccc(C(F)(F)F)c1,8,22,-8,1
Cc1nn(-c2ccccc2)c2nc(=O)n(-c3ccccc3)cc12,14,5,-4,2
CN(C)CC(O)COc1ccc(-c2ccc(C#N)cc2)cc1 (configuration not stated),14,-7,98*,-20
Cc1c(Cl)cccc1NC(=O)CCN1CCCC(C)C1 (configuration not stated),7,5,10,-2
CCCCC1(Cc2ccc([N+](=O)[O-])cc2)C(=O)N(c2ccccc2)N(c2ccccc2)C1=O,32,77*,11,-10
CC(=O)c1c(C)oc2c1C(=O)c1ccccc1C2=O,4,73*,9,-40
c1ccc(Nc2cccc(Nc3ccccc3)n2)cc1,78,24,24,-8
O=C(Cc1csc(Nc2nc(=S)[nH]c3ccccc23)n1)NCc1cccc(Cl)c1,5,80*,-1,-3
Cc1ccc(S(=O)(=O)CCC(=O)NCc2ccccc2)cc1,4,21,57*,9
SMILES,WT yeast gro inh,CHOP inh,L major viab,Arbovirus inh
CCC(C)c1ccc(NC(=O)COc2c(F)c(F)c(C(F)(F)F)c(F)c2F)cc1 (configuration not stated),70*,65,-3,-19
O=C(O)CCSc1nnc(SCC(=O)NCC(F)(F)F)s1,0,22,63*,-2
Fc1ccccc1/C=N/Nc1ncnc2nc[nH]c12,5,-16,52*,-7
Cc1cc(C)nc(NCCCc2ccccc2)n1,10,38,0,-2
CCN1CC=C2C(C#N)=C(N)C(C#N)(C#N)C(c3cc(Cl)ccc3Cl)C2C1 (configuration not stated),-1,41,65*,2
CCNC(=O)/C(=C\c1ccccc1)NC(=O)/C=C/c1ccccc1,2,-7,85*,-3
O=C(CNC(=O)c1cccc(Br)c1)N/N=C/c1cn[nH]c1-c1ccccc1,11,6,67*,-8
Cc1ccc(-c2nnn(CC(=O)N(c3cccc(F)c3)C(C(=O)NC(C)(C)C)c3ccco3)n2)o1 (configuration not stated),-2,95*,-3,1
